Measured values: the supplement of paper PMC10849652
Of roughly 7,900 targets only a part is listed; those with a hit were picked by preference. About 0.6% of all pairs of compound and target were hits. A number with no mark means an inactive call.

Columns and labels:
Experiment in all cases: log2 fold change, soluble protein after heating vs DMSO (PISA); higher = thermal stabilisation; K562 cells, 10 uM, 30 min; active = over 0.2 and 3.5 SD of the protein, either way, in both replicates (recomputed)
[1] = compound: CC[C@@H]1C(=O)N(C)c2cnc(Nc3ccc(C(=O)NC4CCN(C)CC4)cc3OC)nc2N1C1CCCC1
Summary of the method: (§1)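 K562 cells at 2×10^6 cells/mL were treated for 30 min with 10 μM compound, and aliquots were heated for 3 min over 48°C-58°C before pooling. Extraction used PBS with 0.5% NP-40 at 4°C, and soluble protein was the supernatant after 21,000xg for 90 min, measured by TMTpro 16plex LC-MS/MS with channel sums equalised. Thermal stability values, relative to control samples and from duplicates, are log2 fold changes.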

volasertib = compound: CC[C@@H]1C(=O)N(C)c2cnc(Nc3ccc(C(=O)N[C@H]4CC[C@H](N5CCN(CC6CC6)CC5)CC4)cc3OC)nc2N1C(C)C [volasertib]
Summary of the method: as §1

[2] = compound: CC[C@H](C)N1C=C(C2=C(C=C(C=C21)C3=CN=C(C=C3)N4CCNCC4)C(=O)NCC5=C(C=C(NC5=O)C)C)C
Summary of the method: as §1

epoxomicin = compound: CC[C@H](C)[C@@H](C(=O)N[C@@H]([C@@H](C)O)C(=O)N[C@@H](CC(C)C)C(=O)[C@]1(CO1)C)NC(=O)[C@H]([C@@H](C)CC)N(C)C(=O)C [epoxomicin]
Summary of the method: as §1

[3] = compound: CCn1c(C(=O)N(C2CC2)C2CC2)cc2c3c(ncn3C)c(Nc3cc(C)n(C)n3)nc21
Summary of the method: as §1

[4] = compound: CCn1cc(-c2ccnc3[nH]c(-c4cccc(CN(C)C)c4)cc23)c(-c2ccc(NC(=O)N(C)C)cc2)n1
Summary of the method: as §1

[5] = compound: CN(C)CC(=O)Nc1ccc2[nH]c(=O)c3ccccc3c2c1
Summary of the method: as §1

rosiglitazone = compound: CN(CCOC1=CC=C(C=C1)C[C@H]2C(=O)NC(=O)S2)C3=CC=CC=N3 (racemic) [rosiglitazone]
Summary of the method: as §1

[6] = compound: CN1C2=C(C3=C1C(=O)N(N=C3)CC4=CC(=CC=C4)N)SC(=C2)S(=O)C
Summary of the method: as §1

[7] = compound: CN1CCC(CNc2ccc3ncc(-c4cccc(OC(F)(F)F)c4)n3n2)CC1
Summary of the method: as §1

Chain of UniProt Q9BZD2 (Q9BZD2 whole entry, looked up): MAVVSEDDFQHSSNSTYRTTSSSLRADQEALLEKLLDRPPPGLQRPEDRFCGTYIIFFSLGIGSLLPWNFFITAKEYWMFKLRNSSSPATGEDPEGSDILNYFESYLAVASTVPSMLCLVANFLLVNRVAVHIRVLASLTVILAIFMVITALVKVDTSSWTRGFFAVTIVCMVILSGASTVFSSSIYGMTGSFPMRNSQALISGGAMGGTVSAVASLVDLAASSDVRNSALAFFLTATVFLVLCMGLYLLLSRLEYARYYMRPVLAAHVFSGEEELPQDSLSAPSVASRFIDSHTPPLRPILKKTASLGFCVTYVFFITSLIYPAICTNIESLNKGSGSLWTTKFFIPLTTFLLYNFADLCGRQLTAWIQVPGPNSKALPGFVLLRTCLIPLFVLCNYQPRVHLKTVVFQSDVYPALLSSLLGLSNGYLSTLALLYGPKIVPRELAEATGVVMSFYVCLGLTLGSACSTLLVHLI
Chain of UniProt P51687 (P51687 whole entry, looked up): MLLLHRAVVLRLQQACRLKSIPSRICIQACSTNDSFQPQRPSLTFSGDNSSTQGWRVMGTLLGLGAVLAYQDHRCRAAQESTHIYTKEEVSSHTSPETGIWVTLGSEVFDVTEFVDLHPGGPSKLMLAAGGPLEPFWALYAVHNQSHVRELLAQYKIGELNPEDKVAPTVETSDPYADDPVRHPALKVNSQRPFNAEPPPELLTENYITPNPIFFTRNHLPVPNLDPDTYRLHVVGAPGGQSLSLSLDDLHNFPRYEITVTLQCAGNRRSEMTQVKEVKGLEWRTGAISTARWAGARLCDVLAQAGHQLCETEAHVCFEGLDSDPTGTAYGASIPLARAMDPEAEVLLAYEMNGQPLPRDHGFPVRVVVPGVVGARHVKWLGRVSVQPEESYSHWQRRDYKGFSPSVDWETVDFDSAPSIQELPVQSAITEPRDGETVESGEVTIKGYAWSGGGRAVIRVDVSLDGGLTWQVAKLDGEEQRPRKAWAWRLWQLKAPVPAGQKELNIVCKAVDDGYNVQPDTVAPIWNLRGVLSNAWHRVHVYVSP
Chain of UniProt Q8N1S5 (Q8N1S5 whole entry, looked up): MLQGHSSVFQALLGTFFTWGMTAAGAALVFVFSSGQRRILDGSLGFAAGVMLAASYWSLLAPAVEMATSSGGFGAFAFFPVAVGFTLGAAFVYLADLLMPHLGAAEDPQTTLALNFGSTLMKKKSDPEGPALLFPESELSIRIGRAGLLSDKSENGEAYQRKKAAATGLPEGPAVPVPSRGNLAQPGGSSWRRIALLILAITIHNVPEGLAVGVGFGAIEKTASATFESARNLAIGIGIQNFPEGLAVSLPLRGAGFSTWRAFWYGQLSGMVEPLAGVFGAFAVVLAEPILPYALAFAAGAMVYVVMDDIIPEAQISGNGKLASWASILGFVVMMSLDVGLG
Chain of UniProt Q8WUH2 (Q8WUH2 whole entry, looked up): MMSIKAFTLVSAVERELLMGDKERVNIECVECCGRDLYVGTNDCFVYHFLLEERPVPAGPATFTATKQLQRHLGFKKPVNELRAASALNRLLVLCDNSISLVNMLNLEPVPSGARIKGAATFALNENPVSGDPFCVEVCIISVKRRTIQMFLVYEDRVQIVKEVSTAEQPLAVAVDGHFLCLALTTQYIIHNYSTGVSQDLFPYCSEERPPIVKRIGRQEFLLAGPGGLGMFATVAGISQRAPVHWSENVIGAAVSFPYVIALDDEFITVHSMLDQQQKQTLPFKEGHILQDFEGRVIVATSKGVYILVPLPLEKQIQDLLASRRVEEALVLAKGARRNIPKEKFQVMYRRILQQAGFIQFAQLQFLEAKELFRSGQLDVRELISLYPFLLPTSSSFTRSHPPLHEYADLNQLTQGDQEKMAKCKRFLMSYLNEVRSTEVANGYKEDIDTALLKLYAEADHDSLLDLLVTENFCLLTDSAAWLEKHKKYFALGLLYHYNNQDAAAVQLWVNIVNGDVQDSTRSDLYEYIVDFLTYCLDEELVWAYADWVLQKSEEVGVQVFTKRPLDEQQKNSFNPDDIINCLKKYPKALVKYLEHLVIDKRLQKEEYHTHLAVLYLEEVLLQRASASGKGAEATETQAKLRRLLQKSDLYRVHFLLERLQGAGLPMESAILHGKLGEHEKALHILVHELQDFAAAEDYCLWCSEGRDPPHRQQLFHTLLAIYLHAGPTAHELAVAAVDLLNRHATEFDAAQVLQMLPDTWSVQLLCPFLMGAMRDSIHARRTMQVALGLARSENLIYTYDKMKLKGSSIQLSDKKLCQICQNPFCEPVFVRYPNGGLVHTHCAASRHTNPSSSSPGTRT
Chain of UniProt Q9BWG4 (Q9BWG4 whole entry, looked up): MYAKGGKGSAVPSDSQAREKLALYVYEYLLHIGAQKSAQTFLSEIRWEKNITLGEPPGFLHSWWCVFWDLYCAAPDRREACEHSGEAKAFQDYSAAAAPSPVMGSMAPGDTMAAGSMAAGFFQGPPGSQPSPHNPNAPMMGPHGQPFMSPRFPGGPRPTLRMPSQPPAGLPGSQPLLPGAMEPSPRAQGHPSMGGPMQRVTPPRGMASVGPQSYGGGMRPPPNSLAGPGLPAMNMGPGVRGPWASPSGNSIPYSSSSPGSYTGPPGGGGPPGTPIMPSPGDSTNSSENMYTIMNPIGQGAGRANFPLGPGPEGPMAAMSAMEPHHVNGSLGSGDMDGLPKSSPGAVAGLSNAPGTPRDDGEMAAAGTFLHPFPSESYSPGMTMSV
Chain of UniProt Q9BYN0 (Q9BYN0 whole entry, looked up): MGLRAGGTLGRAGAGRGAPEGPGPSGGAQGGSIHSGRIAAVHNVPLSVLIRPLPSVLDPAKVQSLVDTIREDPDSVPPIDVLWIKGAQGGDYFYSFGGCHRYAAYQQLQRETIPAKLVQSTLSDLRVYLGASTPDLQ
Chain of UniProt P78382 (P78382 whole entry, looked up): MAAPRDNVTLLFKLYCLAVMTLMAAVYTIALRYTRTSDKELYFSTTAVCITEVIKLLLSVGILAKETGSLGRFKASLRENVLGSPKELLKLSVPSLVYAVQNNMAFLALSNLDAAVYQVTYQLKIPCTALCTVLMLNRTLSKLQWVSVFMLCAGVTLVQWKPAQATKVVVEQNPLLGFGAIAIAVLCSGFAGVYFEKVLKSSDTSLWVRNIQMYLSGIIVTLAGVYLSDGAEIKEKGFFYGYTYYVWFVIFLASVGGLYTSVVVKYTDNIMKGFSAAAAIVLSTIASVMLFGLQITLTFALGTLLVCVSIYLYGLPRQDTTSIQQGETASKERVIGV
Chain of UniProt Q9NQZ5 (Q9NQZ5 whole entry, looked up): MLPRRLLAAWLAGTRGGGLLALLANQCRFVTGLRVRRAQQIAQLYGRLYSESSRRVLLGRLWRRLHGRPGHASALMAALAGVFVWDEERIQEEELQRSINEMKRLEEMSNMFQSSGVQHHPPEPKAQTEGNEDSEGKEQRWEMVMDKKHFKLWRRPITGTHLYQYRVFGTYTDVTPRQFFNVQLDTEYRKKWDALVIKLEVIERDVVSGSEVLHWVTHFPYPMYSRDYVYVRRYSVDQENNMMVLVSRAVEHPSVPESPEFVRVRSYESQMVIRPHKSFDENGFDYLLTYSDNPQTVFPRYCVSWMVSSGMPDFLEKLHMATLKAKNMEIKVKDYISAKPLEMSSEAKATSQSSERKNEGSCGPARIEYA
Chain of UniProt Q96DI7 (Q96DI7 whole entry, looked up): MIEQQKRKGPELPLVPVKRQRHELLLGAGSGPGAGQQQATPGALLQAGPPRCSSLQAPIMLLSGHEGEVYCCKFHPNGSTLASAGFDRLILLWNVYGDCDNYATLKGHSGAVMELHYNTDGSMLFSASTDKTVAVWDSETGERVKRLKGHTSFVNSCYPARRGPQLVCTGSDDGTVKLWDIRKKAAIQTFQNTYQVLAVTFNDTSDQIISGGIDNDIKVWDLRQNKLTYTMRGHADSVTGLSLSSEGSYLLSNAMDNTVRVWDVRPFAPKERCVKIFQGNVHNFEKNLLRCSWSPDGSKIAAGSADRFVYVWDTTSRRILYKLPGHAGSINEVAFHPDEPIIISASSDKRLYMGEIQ
Chain of UniProt Q9NRS6 (Q9NRS6 whole entry, looked up): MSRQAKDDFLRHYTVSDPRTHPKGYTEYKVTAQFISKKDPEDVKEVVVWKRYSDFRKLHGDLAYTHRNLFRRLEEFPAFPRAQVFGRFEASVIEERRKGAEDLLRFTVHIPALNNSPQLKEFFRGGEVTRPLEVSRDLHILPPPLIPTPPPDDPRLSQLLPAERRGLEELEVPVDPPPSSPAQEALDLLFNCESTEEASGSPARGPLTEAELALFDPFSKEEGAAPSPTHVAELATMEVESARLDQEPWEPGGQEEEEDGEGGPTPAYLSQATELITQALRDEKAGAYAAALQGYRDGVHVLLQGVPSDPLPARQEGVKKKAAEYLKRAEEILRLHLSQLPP
Chain of UniProt P55061 (P55061 whole entry, looked up): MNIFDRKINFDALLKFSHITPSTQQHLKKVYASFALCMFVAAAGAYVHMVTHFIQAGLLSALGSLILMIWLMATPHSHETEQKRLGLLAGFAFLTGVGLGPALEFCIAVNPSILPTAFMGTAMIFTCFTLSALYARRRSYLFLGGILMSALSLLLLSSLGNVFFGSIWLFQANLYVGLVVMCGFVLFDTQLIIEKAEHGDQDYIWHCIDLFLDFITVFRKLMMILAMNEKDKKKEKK
Chain of UniProt Q15796 (Q15796 whole entry, looked up): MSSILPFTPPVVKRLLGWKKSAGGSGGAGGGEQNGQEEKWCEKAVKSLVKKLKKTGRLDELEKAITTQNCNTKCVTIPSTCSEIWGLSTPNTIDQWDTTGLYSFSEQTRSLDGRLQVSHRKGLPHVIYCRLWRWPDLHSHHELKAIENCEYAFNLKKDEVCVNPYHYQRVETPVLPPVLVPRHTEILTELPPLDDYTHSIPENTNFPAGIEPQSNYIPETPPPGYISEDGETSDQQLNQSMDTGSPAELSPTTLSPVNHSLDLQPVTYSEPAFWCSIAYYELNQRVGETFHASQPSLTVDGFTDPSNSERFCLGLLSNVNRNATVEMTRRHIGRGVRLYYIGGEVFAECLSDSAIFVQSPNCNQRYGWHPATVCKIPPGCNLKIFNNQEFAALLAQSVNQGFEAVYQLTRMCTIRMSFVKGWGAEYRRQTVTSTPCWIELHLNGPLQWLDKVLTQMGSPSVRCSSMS

Row | Target | log2 fold change [1] | log2 fold change (volasertib) | log2 fold change [2] | log2 fold change (epoxomicin) | log2 fold change [3] | log2 fold change [4] | log2 fold change [5] | log2 fold change (rosiglitazone) | log2 fold change [6] | log2 fold change [7]
1 | TGFBRAP1 (UniProt Q8WUH2) | -0.098 | -0.253 | 0.128 | 0.048 | -0.038 | -0.059 | 0.11 | 0.097 | 0.195 | 0.011
2 | SNRPB2 (UniProt P08579) | 0.176 | 0.174 | -0.069 | -0.05 | 0.025 | 0.069 | -0.063 | -0.047 | -0.008 | 0.098
3 | SMC5 (UniProt Q8IY18) | 0.042 | 0.054 | -0.009 | 0.018 | -0.023 | -0.025 | 0.033 | 0 | 0.005 | 0.037
4 | SNW1 (UniProt Q13573) | 0.094 | 0.078 | -0.052 | -0.012 | 0.03 | 0.044 | -0.027 | -0.047 | 0 | 0.078
5 | SMPD4 isoform 4 (UniProt Q9NXE4) | -0.067 | -0.076 | 0.068 | -0.008 | -0.049 | -0.081 | 0.036 | 0.075 | -0.075 | -0.32 (active)
6 | TARS2 (UniProt Q9BW92) | -0.017 | -0.128 | 0.012 | 0.02 | 0.009 | -0.002 | -0.019 | 0.018 | -0.055 | -0.069
7 | SLC39A11 (UniProt Q8N1S5) | 0.102 | 0.071 | 0.007 |  | 0 | -0.136 | -0.062 | -0.007 | -0.021 | 0.15
8 | SMAD2 (UniProt Q15796) | -0.067 | -0.347 (active) | 0.065 | 0.11 | -0.032 | -0.014 | 0.014 | 0.078 | -0.158 | -0.018
9 | SUOX (UniProt P51687) | 0.003 | -0.04 | -0.02 | 0.013 | 0.026 | 0 | 0.005 | 0.012 | -0.07 | -0.31 (active)
10 | TAOK2 (UniProt Q9UL54) | 0.024 | -0.061 | -0.006 | -0.01 | -0.277 | -0.076 |  |  |  | 0.01
11 | SNRNP40 (UniProt Q96DI7) | 0.067 | 0.059 | 0.026 | -0.05 | -0.018 | -0.033 | -0.012 | -0.001 | -0.029 | 0.261 (active)
12 | TMBIM6 isoform 2 (UniProt P55061) | -0.075 | -0.061 | -0.041 | 0.25 | -0.055 |  | 0.066 | -0.046 | -0.007 | 
13 | SUGP1 (UniProt Q8IWZ8) | -0.155 | -0.341 (active) | 0.056 | 0.062 | -0.102 | -0.007 | 0.021 | 0.042 | -0.028 | -0.081
14 | SMAD9 (UniProt O15198) | 0.059 | -0.417 (active) | -0.137 | 0.026 | -0.006 | 0.035 | 0.043 | 0.13 | -0.087 | -0.261
15 | TBC1D20 isoform 3 (UniProt Q96BZ9) | 0.273 | -0.153 | 0.07 | 0.068 | -0.111 | 0.028 | 0.04 | -0.03 |  | 0.046
16 | SRFBP1 (UniProt Q8NEF9) | 0.208 | 0.157 | -0.094 | -0.047 | -0.088 | 0.049 |  | 0.078 | 0.117 | 0.277

Row | Target | log2 fold change [1] | log2 fold change (volasertib) | log2 fold change [2] | log2 fold change (epoxomicin) | log2 fold change [3] | log2 fold change [4] | log2 fold change [5] | log2 fold change (rosiglitazone) | log2 fold change [6] | log2 fold change [7]
17 | TM7SF3 (UniProt Q9NS93) | -0.136 | -0.178 | -0.074 |  | -0.006 |  |  | -0.022 | 0.025 | 
18 | SLC4A2 (UniProt P04920) | 0.039 | -0.071 | -0.044 | 0.029 | -0.021 | -0.028 | 0.022 | 0.066 | 0.035 | -0.018
19 | TENT5C (UniProt Q5VWP2) | -0.073 | -0.038 | 0.005 |  | 0.085 | 0.009 | 0.031 | 0.033 | -0.066 | -0.082
20 | SLC38A2 (UniProt Q96QD8) | 0.035 | 0.004 | -0.091 | -0.078 | 0.084 |  | -0.022 | 0.002 | -0.1 | 
21 | SPINDOC (UniProt Q9BUA3) | -0.131 | -0.178 | -0.243 | 0.071 | -0.094 | 0.105 | 0.074 | -0.041 | -0.222 | -0.02
22 | SNX3 (UniProt O60493) | -0.071 | -0.147 | 0.107 | -0.033 | -0.176 | 0.057 | 0.077 | 0.018 | 0.116 | -0.319
23 | SLC29A3 (UniProt Q9BZD2) | 0.171 | 0.007 | 0.05 | -0.048 | 0.047 |  | 0.002 | -0.049 | -0.161 | 
24 | STARD7 (UniProt Q9NQZ5) | -0.07 | -0.032 | 0.007 | 0.024 | 0.037 | -0.123 | 0.012 | 0.055 | 0.012 | -0.158
25 | TANGO6 (UniProt Q9C0B7) | 0.276 | -0.375 (active) | 0.052 | 0.035 | -0.165 |  |  | 0.037 | 0.006 | 
26 | SSBP4 (UniProt Q9BWG4) | 0 | -0.056 | -0.036 |  | -0.116 | -0.009 |  | 0.162 | -0.238 | 0.036
27 | SRXN1 (UniProt Q9BYN0) | -0.031 | -0.083 | 0.027 | 0.069 |  | 0.159 | 0.046 | 0.124 |  | -0.199
28 | TBC1D9B (UniProt Q66K14) | -0.58 (active) | -0.348 (active) | 0.053 | -0.073 | -0.089 | -0.141 | 0.021 | -0.102 | 0.018 | -0.328 (active)
29 | SNX15 (UniProt Q9NRS6) | 0.177 | -0.223 | -0.023 |  |  | -0.016 | -0.045 | -0.051 | 0.119 | 0.039
30 | SLC38A7 (UniProt Q9NVC3) | -0.283 | -0.054 | -0.023 | 0.078 | -0.018 | 0.109 | -0.123 | 0.036 |  | -0.589
31 | SLC35A1 (UniProt P78382) | 0.148 | 0.118 | -0.034 | 0.018 | -0.002 |  | -0.056 | -0.013 | -0.191 | 
